ChEMBL document CHEMBL3988442, “University of Dundee, Small-Polar-MMV Screening Library” (2021)

Assays:
[1] = molecular target: T1, Aspartate--tRNA(Asp/Asn) ligase (Mycobacterium tuberculosis (strain ATCC 25618 / H37Rv)) (UniProt P9WFW3); test: Assay for Asp RNA synthetase-1 from Mycobacterium tuberculosis; type: functional; set-up: scale not given: direction of the effect not stated beside the values; conditions: 30 µM; note: in the data most compounds retested in dose-response had high values
T1 sequence (whole entry): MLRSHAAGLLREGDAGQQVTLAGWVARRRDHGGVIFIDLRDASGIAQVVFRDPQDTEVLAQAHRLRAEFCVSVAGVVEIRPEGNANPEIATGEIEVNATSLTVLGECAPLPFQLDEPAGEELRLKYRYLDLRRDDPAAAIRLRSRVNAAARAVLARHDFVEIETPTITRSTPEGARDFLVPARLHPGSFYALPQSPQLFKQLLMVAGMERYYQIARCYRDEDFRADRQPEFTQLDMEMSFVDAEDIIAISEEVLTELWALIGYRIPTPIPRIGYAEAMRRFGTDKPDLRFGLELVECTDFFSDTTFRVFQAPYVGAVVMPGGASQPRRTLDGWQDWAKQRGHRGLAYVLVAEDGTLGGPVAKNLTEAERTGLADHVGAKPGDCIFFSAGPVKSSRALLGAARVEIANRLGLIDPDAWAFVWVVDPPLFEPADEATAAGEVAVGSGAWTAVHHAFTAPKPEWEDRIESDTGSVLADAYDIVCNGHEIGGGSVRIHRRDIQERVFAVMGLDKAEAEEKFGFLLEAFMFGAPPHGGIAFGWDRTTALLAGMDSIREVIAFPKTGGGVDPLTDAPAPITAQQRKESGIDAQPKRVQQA

[2] = molecular target: Shiga toxin 2 (Escherichia coli O157:H7) (UniProt P09385+P09386); test: E. coli 0.157:H7 Shiga Toxin SOP - stx2 screening assay; type: functional; set-up: scale not given: direction of the effect not stated beside the values; conditions: 30 µM

| SMILES | Percent Effect [1] | Percent Effect [2] |
| --- | --- | --- |
| O=C(CN1CCCC1Cn1cncn1)Nc1cccnc1 (centres undefined) | 1.28% | 9.88% |
| Cc1cc(C)n(CC2CCCN2CC(=O)N(C)C)n1 (centres undefined) | -2.12% | 10.1% |
| CCC(=O)N1CCC(O)(c2ncc(OC)nc2OC)CC1 | 1.66% | 16.1% |
| O=C1CC(c2ccco2)c2sc(C(=O)O)c(-c3ccccc3)c2N1 (centres undefined) | 7.4% | 19% |
| COCCN(C)CCN1CC2(CCN(C(=O)C3CCOC3)CC2)OC1=O (centres undefined) | -1.75% | -24.2% |
| CCOc1ccc2[nH]c(=O)c(CN3CCC(O)CC3)cc2c1 | -6.3% | -8.86% |
| O=C(CCSc1ccc(F)cc1)NS(=O)(=O)c1ccc2c(c1)OCCO2 | -0.411% | -1.47% |
| Cn1cc(CN2CCCC3(CCN(Cc4cccnc4)C3=O)C2)cn1 (centres undefined) | -1.18% | -7.77% |
| CC(NC(=O)c1cc(Br)c2c(c1)OCCO2)C(N)=O (centres undefined) | -2.13% | -4.92% |
| COc1cc(CNC(=O)Nc2cc(C(F)(F)F)c[nH]c2=O)ccn1 | -3.59% | 25.7% |
| O=C1C(NS(=O)(=O)c2cc(F)cc(F)c2)CCN1Cc1ccccc1 (centres undefined) | -5.71% | 3.9% |
| COCC(=O)N1CC[C@@H]2O[C@H](COCc3ccncc3)CC[C@@H]21 | 4.14% | -2.38% |
| O=S(=O)(Cc1ccccc1)NCC1CCN(c2cnccn2)CC1 | 2.52% | 11.3% |
| CN1N=C(C(=O)N(Cc2ccco2)C2CC2)CCC1=O | -2.73% | 1.36% |
| O=C(CCN1CCC(C(=O)c2cc(F)ccc2F)CC1)NC1CC1 | 1.41% | -24.2% |
| CCCn1[nH]cc/c1=N\C(=O)CN1CCCC1c1c(C)nn(C)c1C (centres undefined) | -0.979% | -11% |
| COc1ccc(CN2CC[C@H](NC(C)=O)[C@@H](O)CC2)c(OC)c1 | 3.53% | -14.9% |
